# Bioassay records: PubChem BioAssay, National Center for Advancing Translational Sciences (NCATS)
# DRV1 agonist: agonists of human resolvin D1 receptor DRV1 (GPR32) | activation, % at 76.9 µM | O75388 | CHO-K1 GPR32 beta-arrestin PathHunter luminescence, 90 min; zero percent set by DMSO-only wells | actives 2.5% (n = 48,000);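 active = activation of at least 60% and not above a set upper limit, about 1 call in 100 departs from these limits; inconclusive = activation of 40% to 60%, or above that upper limit; inactive = activation under 40%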; also: 0% is about no effect
# Target sequence (O75388 whole entry, looked up): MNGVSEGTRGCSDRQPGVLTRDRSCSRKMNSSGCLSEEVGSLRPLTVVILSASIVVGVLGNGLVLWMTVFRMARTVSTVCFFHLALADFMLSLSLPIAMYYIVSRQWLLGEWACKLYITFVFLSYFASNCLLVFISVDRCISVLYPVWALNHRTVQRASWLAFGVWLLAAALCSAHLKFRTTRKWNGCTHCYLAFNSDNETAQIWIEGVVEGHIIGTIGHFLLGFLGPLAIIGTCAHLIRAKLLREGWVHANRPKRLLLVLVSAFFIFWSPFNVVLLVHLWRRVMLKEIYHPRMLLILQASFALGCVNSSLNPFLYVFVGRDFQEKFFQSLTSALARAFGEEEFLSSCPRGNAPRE
#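 Readings come from a cell-based beta-arrestin complementation format: CHO-K1 GPR32 stable cells (2,500/well) treated 90 min with compounds, then beta-Gal substrate added for 1 h before chemiluminescence imaging.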
# HTT-AS act: HTT-AS promoter activation; actives 0.24% (n = 48,000); HEK293 HTT-AS promoter firefly luciferase reporter, 24 h; response scale: percent change from vehicle, -100% = no light; Potency, µM (series often up to 57.5 µM), without a hit: at the top dose activity change, positive = activation, actives largely listed as activators; also: potency is read from the fitted curve at half-maximal effect; nearly all actives have a fitted effect of over 55% in size
#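 HEK293 luciferase promoter-reporter cells (2,500/well) plated 24 h, then compounds added at up to 57.5 uM final for 24 h at 37 °C. Firefly luminescence by Dual-Glo, normalized to vehicle (0%) and zero RLU (-100%).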
# p53null 32C tox: p53 null cell cytotoxicity, permissive temperature. actives 0.62% (n = 55,000). H1299-neo p53 null cells, ATP luminescence, 24 h, 32C. AID 903. Potency, µM (series often up to 46.1 µM), for the others: top-dose activity change, negative = cytotoxicity, actives largely listed as cytotoxic;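 also: potency is read from the fitted curve at half-maximal effect; 0% = DMSO only and -100% = full killing by 100 µM tamoxifen; nearly all actives have a fitted effect of over 55% in size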
#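 Cytotoxicity: H1299-neo (no p53), 32C, 24 h treatment. Concentrations up to 46 uM. Readout cellular ATP, luminescence. Normalization to DMSO basal and tamoxifen 100 uM maximal kill.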
# p53null 39C kill: p53 null cell cytotoxicity, nonpermissive temperature; H1299 p53-null (neo) cells, 39C, ATPlite viability, 24 h; Potency, µM (titrated, usually from 46.1 µM), without a hit: at the top dose activity, negative = cell killing, most hits filed as cytotoxic; actives 0.97% (n = 55,000);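 also: potency is read from the fitted curve at half-maximal effect; 0% = DMSO only and -100% = full killing by 100 µM tamoxifen; nearly all actives have a fitted effect of over 50% in size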
#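 Temperature-shift cytotoxicity format: compound titrations on p53-null or A138V-expressing H1299 cells held 24 hr at 39C, cell ATP then measured, AC50 from Hill model.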
# HTT prom inh: inhibits huntingtin promoter activity; HEK293 HTT promoter firefly luciferase reporter, 24 h; AID 1508623; actives 0.93% (n = 48,000); Potency, µM (top dose mostly 57.5 µM), for the others: top-dose activity change, negative = inhibition, actives largely listed as inhibitors; also: potency is read from the fitted curve at half-maximal effect; nearly all actives have a fitted effect of over 50% in size
#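 HEK293 Fluc reporter, 2,500 cells/well, 24 h pre-culture; cpds up to 57.5 uM final, 24 h 37 degrees C; Dual-Glo, 10 min RT; normalized vehicle = 0%, zero RLU = -100%.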
# * = called active by the depositor; u = inconclusive; x = not tested or not shown; [ ] = another dose, or the depositor's remark. Rows were chosen to be rich in hits. Some 3.9% of all compounds tested hit in one or more screens of this group. Unless noted, calls follow the shape of the dose curve; as a rule, active = well fitted curve in the direction sought with a large enough effect; inconclusive = small, poorly fitted or top-dose-only effect, or another doubt; inactive = no such curve, though single readings can be large; an effect the other way counts as inactive or inconclusive.
SMILES,DRV1 agonist,HTT-AS act,p53null 32C tox,p53null 39C kill,HTT prom inh
C=C(C)[C@@H]1CC[C@]2(C)CC[C@]3(C)[C@H](CC[C@@H]4[C@@]5(C)CC[C@H](O)C(C)(C)[C@H]5CC[C@]43C)[C@@H]12,x,-2%,x,x,-10%
CNC(=O)c1cc(Oc2ccc(NC(=O)Nc3ccc(Cl)c(C(F)(F)F)c3)c(F)c2)ccn1,x,-32%,x,x,u
Cc1ccc(N=C2NC(=O)CC(C(=O)Nc3cc(C(F)(F)F)ccc3Cl)S2)cc1 (configuration not stated),80*,-26%,-21%,u,u
O=C(O)C1=NC(C(=O)O)CC(C=CN2c3cc(O)c(OC4OC(CO)C(O)C(O)C4O)cc3CC2C(=O)O)=C1 (configuration not stated),x,4%,x,x,14%
CCOc1ccc(/C=C/c2nc3ccccc3n2S(=O)(=O)c2ccc(Br)cc2)cc1,24,u,13µM*,7.9µM*,29%
Nc1ccc(C(=O)OCC(O)CO)cc1 (configuration not stated),-3,-3%,x,x,1%
O=C(Nc1cccc(Br)c1)Nc1nc2c(s1)CCCCCC2,113*,-2%,4%,u,-13%
O=C(c1cc2c(Cl)nc3ccccc3c2s1)N1CCCCC1,49,21%,-8%,-8%,3%
COc1cc2c(cc1OC)CN(CCc1ccc(NC(=O)c3cccc4c(=O)c5cccc(OC)c5[nH]c34)cc1)CC2,x,-63%,x,x,-6%
CCOc1ccc(NS(=O)(=O)c2ccc3c(c2)NC(=O)CCS3)cc1,75*,-12%,-1%,2%,u
CCc1cccc(CC)c1NC(=O)N1Cc2[nH]nc(NC(=O)c3ccc(N4CCN(C)CC4)cc3)c2C1,x,-16%,x,x,1%
CS(=O)(=O)c1ccc(-c2cn3ccccc3n2)cc1,9,u,x,x,7%
C[C@H](CCC(=O)O)[C@H]1CC[C@H]2[C@@H]3[C@H](O)C[C@@H]4C[C@H](O)CC[C@]4(C)[C@@H]3CC[C@]12C,x,-26%,x,x,-4%
CC1=C(C(=O)Nc2cc3cn[nH]c3cc2F)C(c2ccc(Cl)cc2F)N=C(c2ccnc(Cl)c2)N1 (configuration not stated),x,-23%,x,x,-25%
COc1ccccc1CCNC(=O)C(=O)NCC(c1cccnc1)N1CCN(c2ccccc2)CC1 (configuration not stated),-13,-44%,-8%,u,13µM*
COc1ccc(OC)c(CNS(=O)(=O)c2ccc3[nH]c4c(c3c2)CCCCC4)c1,96*,-49%,9%,39%,u
O=C(C=Cc1ccc(CN(CCO)CCc2c[nH]c3ccccc23)cc1)NO,x,u,x,x,186%
Cc1ccc(C(N)=O)cc1Nc1nccc(-c2cn(C(C)C)c3cnccc23)n1,x,-30%,x,x,u
O=C(NCCO)c1ccc(-c2nnc(Nc3ccc(OC(F)(F)Cl)cc3)c3ccccc23)cc1,66*,-49%,-2%[9.22 µM],-21%,u
Cc1ccc(CNS(=O)(=O)c2ccc3[nH]c4c(c3c2)CCCCC4)cc1,u,-25%,-3%,u,u
Cc1cccc(NC(c2cccc(Cl)c2)c2ccc3cccnc3c2O)n1 (configuration not stated),-13,-38%,u,2.5µM*,10µM*
CC(C)C(=O)Nc1cccc(C(=O)Nc2nnc(CC(C)(C)C)s2)c1,62*,15%[11.5 µM],-7%,-17%,u
Cc1n[nH]c(C)c1S(=O)(=O)N1CCCC(C(=O)Nc2ccc(Cl)cc2)C1 (configuration not stated),107*,-47%,12%,5%,28µM*
CC(=O)c1cccc(NC(=O)c2noc3c2CCCC3)c1,6,x,u,u,x
COc1ccc(CN2CCN(Cc3cc(=O)oc4cc(C)ccc34)CC2)c(OC)c1OC,-6,-26%,-11%,u,-16%
SMILES,DRV1 agonist,HTT-AS act,p53null 32C tox,p53null 39C kill,HTT prom inh
CN(CC=CC#CC(C)(C)C)Cc1cccc2ccccc12,x,14%,x,x,1%
CN(C)c1ccc(C(=O)NCCCCCCC(=O)NO)cc1,x,u,x,x,234%
CC(C)Cc1ccc(C(C)C(=O)OCc2ccccn2)cc1 (configuration not stated),-1,-10%,x,x,-10%
COc1ccccc1N1CCN(C(CNC(=O)C(=O)NCc2cccnc2)c2cccnc2)CC1 (configuration not stated),5,-29%,u,20µM*,u
CC(C)c1ccc(N2C(=O)CSC23C(=O)N(Cc2ccccc2F)c2ccccc23)cc1 (configuration not stated),3,1%,1%,-8%,-20%
O=S(=O)(c1cccc(C(F)(F)F)c1)n1c(/C=C/c2ccccc2)nc2ccccc21,-7,u,16µM*,u,-7%
COc1ccc(C2=NC3(CCCCCC3)N(CC(=O)Nc3cccc(Cl)c3)C2=O)cc1,-44,-64%,24%,u,32µM*
C[C@@]12C[C@@]3(O)O[C@@H](O1)[C@]1(COC(=O)c4ccccc4)[C@@H]3C[C@@]12O[C@@H]1O[C@H](CO)[C@@H](O)[C@H](O)[C@@H]1O,x,-8%,x,x,1%
COc1ccccc1CNC(=O)Cn1c(=O)oc2cc(S(=O)(=O)N3CCC(C)CC3)ccc21,78*,-25%,u,-6%,u
CCOc1ccc(NC(=O)Cn2nnc(C(=O)NCCc3ccccc3)c2N)cc1,88*,-16%,0%,u,-27%
CCCN(CCC)CC(O)Cn1cc(/C=C/C(=O)c2ccc(Br)cc2)c2ccccc21 (configuration not stated),7,-9%,9%,-18%,-6%
Cc1ccc(NS(=O)(=O)c2ccc3[nH]c4c(c3c2)CCCC4)cc1N(C)C,92*,-39%,17%,-16%,u
CC(NC(CCc1ccccc1)C(=O)O)C(=O)N1C(=O)N(C)CC1C(=O)O (configuration not stated),-23,-5%,x,x,9%
COc1cccc(CNC(=O)Cn2c(=O)n3nc(-c4cccc(C)c4)nc3c3ccccc32)c1,15,25%,-5%,35%,32%
Cc1cccc(-c2nc3c4ccccc4n(CC(=O)Nc4cccc(F)c4)c(=O)n3n2)c1,76*,22%,-4%,u,13%
Cc1ccc(-c2cc(NC(=O)c3ccccc3Cl)on2)cc1,13,4.5µM*,-18%,-19%,30%
COC(=O)CCCn1c(-c2ccc(C)cc2)c(C)n2c3c(=O)n(C)c(=O)n(C)c3nc12,20,-8%,10%,u,5%
COc1ccc(S(=O)(=O)Nc2cccc(-c3ccc(N4CCCCCC4)nn3)c2)cc1F,-2,x,-23%,-21%,x
COc1ccc(NC(=O)Nc2cccc(-c3cn4cccnc4n3)c2)cc1,77*,26%,u,u,25%
Cc1oc(=O)oc1COC(=O)[C@@H]1N2C(=O)[C@@H](NC(=O)[C@H](N)c3ccccc3)[C@H]2SC1(C)C,24,-1%,x,x,1%
Cc1ccc(C(Nc2ccccn2)c2ccc3cccnc3c2O)cc1 (configuration not stated),u,-48%,u,4µM*,u
COc1cc([C@H]2Oc3cc([C@H]4Oc5cc(O)cc(O)c5C(=O)[C@H]4O)ccc3O[C@H]2CO)ccc1O,x,-26%,x,x,-15%
Cc1ccc(NC(=O)Cn2c(=O)oc3cc(S(=O)(=O)N4CCCCC4)ccc32)c(C)c1,115*,-45%,-1%,-9%,u
COc1ccc(NC(=O)C2CCCN(S(=O)(=O)c3ccc4c(c3)CCCC(=O)N4)C2)cc1OC (configuration not stated),63*,-34%,3%,4%,u
COc1ccc(NC(=O)c2ccco2)cc1NC(=O)COc1ccccc1Cl,64*,-23%,-10%,-20%,u
